From PubChem BioAssay (Tox21)
Records with an inconclusive call do not appear. Active and inactive are the calls of the source. Unless noted, calls come from the whole dose curve; as a rule, active = well fitted curve in the direction sought with a large enough effect in the repeat runs; inconclusive = weak or mixed curves; inactive = no such curve, though single readings can be large; an effect the other way counts as inactive or inconclusive.

What was measured:
[1] = qHTS assay to identify small molecule agonists of the vitamin D receptor (VDR) signaling pathway - cell viability counter screen (AID 743224); note: series mostly up to about 63 µM; nearly all actives have a fitted effect of over 50% in size
How it was run: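 VDR-bla cell line, quantitative HTS format; 16 h compound incubation (37C, 5% CO2); ATP-based CellTiter-Glo luminescence measured in the reporter assay wells.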

[2] = qHTS assay to identify small molecule antagonists of the vitamin D receptor (VDR) signaling pathway - cell viability counter screen (AID 743225); note: nearly all actives have a fitted effect of over 50% in size
How it was run: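 Cytotoxicity counter screen read by CellTiter-Glo luminescence (30 min, room temperature) in the same wells as the VDR-bla antagonist readout. HEK 293T VDR-UAS-bla cells had 16 h at 37C with compound and 3 nM (final) 1-alpha,25-dihydroxyvitamin D3, then 2 h with FRET substrate.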

[3] = qHTS assay to identify small molecule agonists of the NFkB signaling pathway - cell viability counter screen (AID 1159515; calls by dose curve; note: series mostly up to about 61 µM; nearly all actives have a fitted effect of over 55% in size)
How it was run: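 Viability in NFkB-bla ME-180 cells was measured by CellTiter-Glo luminescence, 30 min room temperature, in wells already treated 5 hr with compounds and read for reporter FRET.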

[4] = qHTS assay to identify small molecule agonists of the endoplasmic reticulum stress response signaling pathway (AID 1159516; active = well fitted activation curve with a large enough effect in the signal ratio in the repeat runs, not every such curve was filed as active; the % refers to the signal ratio)
How it was run: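 ER stress element reporter (bla) in HeLa. 1,500 cells/well, overnight attachment; 5 hr compound; 2 hr RT substrate; dual-emission fluorescence.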

[5] = qHTS assay to identify small molecule agonists of the endoplasmic reticulum stress response signaling pathway - cell viability counter screen (AID 1159517; calls by dose curve;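 note: HeLa cells carrying an ER stress response element beta-lactamase reporter; series mostly up to about 61 µM; nearly all actives have a fitted effect of over 50% in size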)
How it was run: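 Luminescence readout: CellTiter-Glo, 30 min RT, same wells as the ESRE-bla reporter read. HeLa ESRE-bla, 1,500 cells/well, o/n 37 C; cpd 5 hr 37 C/5% CO2.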

[6] = target: Nuclear receptor ROR-gamma (Homo sapiens) (UniProt P51449); assay: qHTS assay to identify small molecule antagonists of the retinoid-related orphan receptor gamma (ROR-gamma) signaling pathway (AID 1159521; note: top concentration of the series differs between compounds; nearly all actives have a fitted effect of over 50% in size)
How it was run: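 Antagonist read-out: drop in luminescence (ONE-Glo) from an RORE-LUC reporter in CHO cells with doxycycline-inducible ROR-gamma; 2 hr compound pretreatment, 1 uM doxycycline, 16 hr incubation at 37 C.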

[7] = qHTS assay to identify small molecule agonists of the AP-1 signaling pathway - cell viability counter screen (AID 1159525; calls by dose curve; note: nearly all actives have a fitted effect of over 55% in size)
How it was run: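 ME-180 AP-1-bla, 2500 cells/well, Opti-MEM + 0.5% dialyzed FBS; overnight 37 °C; cpd 15-pt titration, 5 h 37 °C; CellTiter-Glo 30 min RT; luminescence read; normalised to TOAB and DMSO controls.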

[8] = qHTS assay to identify small molecule agonists of the AP-1 signaling pathway (AID 1159526; calls by dose curve)
[9] = qHTS assay to identify small molecule antagonists of the retinoid acid receptor (RAR) signaling pathway - cell viability counter screen (AID 1159551); note: nearly all actives have a fitted effect of over 35% in size
How it was run: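 Following overnight attachment, C3RL4 reporter cells received DMSO-dissolved compounds and then retinol (1 uM final). Six hours later at 37 C, ATP content was measured by CellTiter-Glo luminescence.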

[10] = qHTS assay to identify small molecule antagonists of the retinoic acid receptor (RAR) signaling pathway (AID 1159552; note: nearly all actives have a fitted effect of over 50% in size)
How it was run: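 Luminescent RARE reporter read-out in C3RL4 cells: 6 hr co-treatment at 37 C of test compounds with retinol at 1 uM final. Cells plated overnight beforehand; luciferase reagent incubated 30 min at room temperature before reading.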

[11] = qHTS assay to identify small molecule agonists of the retinoic acid receptor (RAR) signaling pathway (AID 1159553)
How it was run: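 Cell line C3RL4, RARE luciferase reporter. Treatment: compounds in DMSO, 6 hr, 37 C, 5% CO2, after overnight plating. Detection: luminescence, 30 min RT after reagent.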

[12] = qHTS assay to identify small molecule antagonists of the retinoid-related orphan receptor gamma (ROR-gamma) signaling pathway - cell viability counter screen (AID 1159520); note: nearly all actives have a fitted effect of over 50% in size
How it was run: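 Tet-on ROR gamma CHO cells (1,000/well) were plated 4 hr, given compounds in DMSO for 2 hr at 37 C, then induced with 1 uM final doxycycline for 16 hr. Viability was read as ATP by CellTiter-Glo luminescence after 30 min.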

[13] = qHTS assay to identify small molecule agonists of the RXR signaling pathway - cell viability counter screen (AID 1159529)
How it was run: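 CellTiter-Glo luminescence gave viability in the wells also read for beta-lactamase. Cells (RXR-alpha-UAS-bla HEK 293T, 2% charcoal-stripped FBS medium) had 5 hr plating, then 16 hr compound exposure at 37 C; tetraoctyl ammonium bromide served as positive control.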

[14] = target: Retinoic acid receptor RXR-alpha (Homo sapiens) (UniProt P19793); assay: qHTS assay to identify small molecule agonists of the RXR signaling pathway (AID 1159527; calls by dose curve; note: nearly all actives have a fitted effect of over 35% in size)
Sequence of Retinoic acid receptor RXR-alpha (Homo sapiens) (P19793 whole entry, looked up): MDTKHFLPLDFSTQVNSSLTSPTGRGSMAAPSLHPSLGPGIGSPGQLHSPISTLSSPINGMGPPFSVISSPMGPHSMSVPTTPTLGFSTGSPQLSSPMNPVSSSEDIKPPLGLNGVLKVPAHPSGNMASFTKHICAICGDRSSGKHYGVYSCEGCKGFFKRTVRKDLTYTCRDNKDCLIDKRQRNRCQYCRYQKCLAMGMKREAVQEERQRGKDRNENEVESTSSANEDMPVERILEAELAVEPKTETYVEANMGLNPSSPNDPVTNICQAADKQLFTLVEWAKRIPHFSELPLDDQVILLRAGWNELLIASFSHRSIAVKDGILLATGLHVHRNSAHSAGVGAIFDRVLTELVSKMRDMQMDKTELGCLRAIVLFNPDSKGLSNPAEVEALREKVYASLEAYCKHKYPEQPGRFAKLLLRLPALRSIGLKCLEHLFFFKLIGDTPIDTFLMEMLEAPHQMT
How it was run: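 Agonist-mode beta-lactamase reporter assay: HEK 293T RXR-alpha-UAS-bla cells treated 16 hr at 37 C with compounds, 9-cis retinoic acid as positive control. LiveBLAzer FRET substrate, 405 nm excitation, 460/530 nm emission.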

[15] = qHTS assay to identify small molecule antagonists of the estrogen related receptor (ERR) signaling pathway from Tox21 library - cell viability counter screen (AID 1224834); note: nearly all actives have a fitted effect of over 30% in size; note: potency is the fitted concentration of half-maximal effect
How it was run: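 Viability readout (CellTiter-Fluor fluorescence, 30 min at 37 C) multiplexed with the ERR assay; cells treated 17.5 h at 37 C with compounds delivered in DMSO.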

Measured: Potency

CCC(=O)OC(C)(C)C1CC=C(C)CC1 (stereo not drawn)
not listed: [12] | [13] | [14] | [15]
inactive: all other assays above

N#CCCNCCC#N
not listed: [6] | [7] | [10] | [11] | [14] | [15]
inactive: all other assays above

CCCCCC/C=C/C=O
not listed: [6] | [8] | [15]
inactive: all other assays above

CC(=O)OC/C=C/c1ccccc1
not listed: [2] | [10] | [11] | [12] | [13]
inactive: all other assays above

CC(=O)OCCc1ccccc1
not listed: [2] | [12] | [14]
inactive: all other assays above

COc1ccc2[nH]c(S(=O)Cc3ncc(C)c(OC)c3C)nc2n1 (stereo not drawn)
not listed: [9] | [10] | [11] | [12] | [14] | [15]
inactive: all other assays above

Cc1cccc(C(C)(C)C)c1O
not listed: [6] | [8] | [9] | [15]
inactive: all other assays above

CC1CCc2cc(F)cc3c(=O)c(C(=O)O)cn1c23 (stereo not drawn)
not listed: [6] | [8] | [14]
inactive: all other assays above

O=[N+]([O-])c1cccc(Cl)c1Cl
not listed: [6] | [10] | [11] | [12] | [14]
inactive: all other assays above

COc1ccc(OC)c(OC)c1
not listed: [7] | [10] | [11] | [12] | [14] | [15]
inactive: all other assays above

COc1cc(C(C)(C)C)c(O)c(C(C)(C)C)c1
inactive: [2] | [3] | [4] | [5] | [7] | [13] | [15]

Nc1nc(N)c(-c2ccccc2)s1
not listed: [10] | [11] | [12] | [14]
inactive: all other assays above

CCCCCCCCC(CO)CCCCCC (stereo not drawn)
not listed: [9] | [12]
inactive: all other assays above

Cc1ccccn1
not listed: [7] | [12] | [14]
inactive: all other assays above

CCOC(=O)CC(=O)c1cc(F)c(Cl)nc1Cl
not listed: [2] | [6] | [7] | [8] | [9]
inactive: all other assays above

CN1CCN(C2=Nc3cc(Cl)ccc3Nc3ccccc32)CC1
active: [15] 26.6 µM
not listed: [1] | [12] | [14]
inactive: all other assays above

Cc1ccc2c(ccc3ccccc32)c1
not listed: [1] | [11] | [12] | [13]
inactive: all other assays above

CC1=CCC(C(C)C)C=C1 (stereo not drawn)
not listed: [6] | [10] | [11] | [12] | [13]
inactive: all other assays above

CC(=O)c1ccc2c(c1)[C@H](NC(=O)c1ccc(F)cc1)[C@@H](O)C(C)(C)O2
not listed: [12] | [14] | [15]
inactive: all other assays above
